The supplement of paper PMC6555819

The sequences below were run on FXR:RXRa (NR concentration 270 nM, RXRa partner concentration 90 nM) (assay: PBM binding z-score (relative to random genomic background probes); higher = stronger binding; sequences stand for … in GC…GCGATTGACAGCGTAGAATGAAGG).
How it was run: (§1)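 Ligand-free nuclear receptor dimers were applied to custom Agilent 4×180K protein-binding microarrays whose double-stranded probes carried direct-repeat seeds, single-nucleotide variants, half-site ablations and random human genomic background sequences in 34-nt variable regions. Incubation lasted 1 h. Binding z-scores were computed against the random background probes from regression-normalized fluorescence.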
With TCAATGAGGTTAAAGATCAGGGAACGTGGCGTCG the PBM binding z-score was 3.28.
TAGCTTAGGTCATTGGGCCAGTATAGTACGCATC showed a PBM binding z-score of 4.59.
Work on GGAACCAGGGCAAGTTGATAGCAGAGTTTGATGG yielded a PBM binding z-score of 1.5.
With TTACCAAGATGAAGGTCGTTGATCCCTCTGTAGA the PBM binding z-score was 1.47.
TCTTGTAGATCAAGCAGGTTAAGAACGCCTGAGT showed a PBM binding z-score of 0.558.
TGAATGAGGTTAAAGATCAGGGCACGTGGCGTCG gave a PBM binding z-score of 2.95.
ATCTCTAGGTAAGACTCCGTTCAGTGAAGAACGC was tested, and the PBM binding z-score was 0.49.
Sequence CCAGACAGGTAAAAGGTAACTCAGTCTGGTACGC has a PBM binding z-score of -0.0774.
In the case of TCATATAGGTAAAAGGTGAAATTCGGTGTGGTAA, the PBM binding z-score is reported as 2.42.
GGAACGAGGACAAGTTGATAGCAGAGTTTGATGG showed a PBM binding z-score of 0.526.
TCGAGTAGGTTTGTCGGGGCATTCAGCCAACATA gave a PBM binding z-score of 0.314.
For GATACAGGGTCAGCTAGAGGCCAGAGTGTGGAAA, the PBM binding z-score was 4.82.
Work on TAGCCAAGGTCATGGGCCAGTATACCACGCGAAC yielded a PBM binding z-score of 7.33.
Sequence GCTAGTTGGTGAGTAAAAGGTCACACACCGGTCG has a PBM binding z-score of 3.1.
CCTACTGGGCCATCAGATCATTGATATCAACGTT showed a PBM binding z-score of -0.345.
With TAGCCTAGGTCATCCGGGCCAGTATAGTGTCGGC the PBM binding z-score was 4.52.
CGTCCAAGGTCAAAGGACAGTGAAGAGATGACGG showed a PBM binding z-score of 6.9.
TCACGGAGGACACGAAAGGTCAGAGCTCGACATC was tested, and the PBM binding z-score was 3.04.
With AATGCAGGGTCACTAGGCCAGAGTAGGTACGAAT the PBM binding z-score was 6.22.
CGAACTAGGTCATTGGCAGGACAGTGAATAGTAA was tested, and the PBM binding z-score was 4.29.
TCATATAGGTAATACAGGTGAAGGTCGGCATCTA gave a PBM binding z-score of 1.22.
Work on AGAATGAGGTTAAGATCAGTGAAACAGAATACAT yielded a PBM binding z-score of 2.32.
TGAATGAGGTTATAAGATCAGGCAACGTTGCAAA gave a PBM binding z-score of 1.34.
CGAACGAGGGCATGAGTTGACAGCAAATGCCGAT showed a PBM binding z-score of 0.601.
For CGAACTGGGTCATTGACAGGACAGTGAATAGTAA, the PBM binding z-score was 3.16.
For GCTGCTAGGCCAACTGATGGTCAGCTAAAGCTCG, the PBM binding z-score was -0.828.
Work on TCTAGTTGGTCACGGAGGTCACACACGACGGGTA yielded a PBM binding z-score of 3.14.
For CGTCCAAGGTCAATGCTAGGACAGTGAAAGCATT, the PBM binding z-score was 6.19.
In the case of CAAACTAGGTCAGAACAGGACAGTGAAGGATGAT, the PBM binding z-score is reported as 1.81.
For ATCTCTAGGAAACAAGTTCAGTGAAAGAGAGGAC, the PBM binding z-score was 0.431.
Sequence AGTCAAAGTTCATCTAGGTAACTTAAGATATGCT has a PBM binding z-score of 6.76.
In the case of TCTAGTTGGTCACGGAGGTCACCCACGACGGGTA, the PBM binding z-score is reported as 3.16.
Work on CAAACTAGGTCACGAAAGGTCAATGTCGAATGAC yielded a PBM binding z-score of 7.08.
In the case of ATAGACAGGTGAGTGAAGGTAACTCAGCTGGACG, the PBM binding z-score is reported as 0.729.
With CCCACTGGGCCAAGGTCATTGATCAGTCAAAGCA the PBM binding z-score was 3.13.
Work on ATATGTAGGTTGTCGGGTCATTCAGTTTGCGCAT yielded a PBM binding z-score of 2.12.
ACTAGCAGGCCAAGTTTGGGTCACTTAAACAAAG gave a PBM binding z-score of 0.098.
GGAACGAGGGCAAGTTGATAGCAGAGTTTGATGG showed a PBM binding z-score of 1.07.
GCGACTGGAGCATCAGCAGGTTACCATAACTTAA gave a PBM binding z-score of -0.588.
Sequence AATACAGGGTCACAAGGCCAGAGTAGGTACGAAT has a PBM binding z-score of 6.89.

The sequences below were run on LXRa:RXRa (NR concentration 270 nM, RXRa partner concentration 90 nM) in the same assay as above.
How it was run: as §1
In the case of TCAATGAGGTTAAAGATCAGGGAACGTGGCGTCG, the PBM binding z-score is reported as 2.48.
Sequence TAGCTTAGGTCATTGGGCCAGTATAGTACGCATC has a PBM binding z-score of 4.02.
GGAACCAGGGCAAGTTGATAGCAGAGTTTGATGG showed a PBM binding z-score of 0.969.
TTACCAAGATGAAGGTCGTTGATCCCTCTGTAGA showed a PBM binding z-score of 1.91.
Work on TCTTGTAGATCAAGCAGGTTAAGAACGCCTGAGT yielded a PBM binding z-score of 0.44.
With TGAATGAGGTTAAAGATCAGGGCACGTGGCGTCG the PBM binding z-score was 2.69.
With ATCTCTAGGTAAGACTCCGTTCAGTGAAGAACGC the PBM binding z-score was 0.425.
CCAGACAGGTAAAAGGTAACTCAGTCTGGTACGC was tested, and the PBM binding z-score was 0.12.
TCATATAGGTAAAAGGTGAAATTCGGTGTGGTAA gave a PBM binding z-score of 1.99.
Sequence GGAACGAGGACAAGTTGATAGCAGAGTTTGATGG has a PBM binding z-score of -0.33.
TCGAGTAGGTTTGTCGGGGCATTCAGCCAACATA was tested, and the PBM binding z-score was 0.103.
GATACAGGGTCAGCTAGAGGCCAGAGTGTGGAAA gave a PBM binding z-score of 3.13.
Sequence TAGCCAAGGTCATGGGCCAGTATACCACGCGAAC has a PBM binding z-score of 5.41.
GCTAGTTGGTGAGTAAAAGGTCACACACCGGTCG gave a PBM binding z-score of 3.92.
In the case of CCTACTGGGCCATCAGATCATTGATATCAACGTT, the PBM binding z-score is reported as -0.391.
TAGCCTAGGTCATCCGGGCCAGTATAGTGTCGGC gave a PBM binding z-score of 3.54.
CGTCCAAGGTCAAAGGACAGTGAAGAGATGACGG was tested, and the PBM binding z-score was 5.32.
For TCACGGAGGACACGAAAGGTCAGAGCTCGACATC, the PBM binding z-score was 4.14.
AATGCAGGGTCACTAGGCCAGAGTAGGTACGAAT showed a PBM binding z-score of 4.62.
With CGAACTAGGTCATTGGCAGGACAGTGAATAGTAA the PBM binding z-score was 2.62.
In the case of TCATATAGGTAATACAGGTGAAGGTCGGCATCTA, the PBM binding z-score is reported as 1.34.
In the case of AGAATGAGGTTAAGATCAGTGAAACAGAATACAT, the PBM binding z-score is reported as 3.08.
TGAATGAGGTTATAAGATCAGGCAACGTTGCAAA gave a PBM binding z-score of 1.51.
CGAACGAGGGCATGAGTTGACAGCAAATGCCGAT was tested, and the PBM binding z-score was 0.522.
CGAACTGGGTCATTGACAGGACAGTGAATAGTAA showed a PBM binding z-score of 1.97.
GCTGCTAGGCCAACTGATGGTCAGCTAAAGCTCG was tested, and the PBM binding z-score was -0.78.
For TCTAGTTGGTCACGGAGGTCACACACGACGGGTA, the PBM binding z-score was 3.39.
Work on CGTCCAAGGTCAATGCTAGGACAGTGAAAGCATT yielded a PBM binding z-score of 4.43.
Sequence CAAACTAGGTCAGAACAGGACAGTGAAGGATGAT has a PBM binding z-score of 1.26.
For ATCTCTAGGAAACAAGTTCAGTGAAAGAGAGGAC, the PBM binding z-score was 0.902.
Sequence AGTCAAAGTTCATCTAGGTAACTTAAGATATGCT has a PBM binding z-score of 6.19.
Sequence TCTAGTTGGTCACGGAGGTCACCCACGACGGGTA has a PBM binding z-score of 3.23.
For CAAACTAGGTCACGAAAGGTCAATGTCGAATGAC, the PBM binding z-score was 7.86.
ATAGACAGGTGAGTGAAGGTAACTCAGCTGGACG showed a PBM binding z-score of 0.567.
For CCCACTGGGCCAAGGTCATTGATCAGTCAAAGCA, the PBM binding z-score was 2.95.
With ATATGTAGGTTGTCGGGTCATTCAGTTTGCGCAT the PBM binding z-score was 2.15.
Work on ACTAGCAGGCCAAGTTTGGGTCACTTAAACAAAG yielded a PBM binding z-score of 0.217.
For GGAACGAGGGCAAGTTGATAGCAGAGTTTGATGG, the PBM binding z-score was 0.522.
Sequence GCGACTGGAGCATCAGCAGGTTACCATAACTTAA has a PBM binding z-score of -0.33.
With AATACAGGGTCACAAGGCCAGAGTAGGTACGAAT the PBM binding z-score was 5.61.
